Test results: PubChem BioAssay AID1981 (Southern Research Specialized Biocontainment Screening …, 2009)
Out of some 2,200 compounds screened, about 480 (22%) were called active. How the calls were made is not given here. These entries were drawn from the full list. Results with a measured potency or affinity are listed apart.

Test: S. Typhimurium GFP fluorescence modified counterscreen for PhoP regulon inhibitor project dose response (AID 1981)
Conditions: 4 h; series mostly up to 150 µM

Structure (SMILES)	outcome
Cc1cccc(NC(=O)Cn2c(/C=C/c3ccccc3)nc3ccccc32)c1	inactive
CC1CCCCN1Cc1cnc(Cl)s1 (centres undefined)	inactive
Cc1ccc2nc(Cc3ccc(N)cc3)[nH]c2c1	inactive
Cc1ccc(-c2csc(N=C(N)N)n2)c(C)c1	inactive
Cc1ccc(-c2nc3ccccc3s2)cc1S(=O)(=O)N1CCCC1	inactive
Cn1c(SCC(=O)N2c3ccccc3CCc3ccccc32)nnc1-c1cc2ccccc2cc1O	inactive
O=S(=O)(NC1=NCCCCC1)c1cccs1	inactive
Cc1ccc(NC(=O)C2CC(=O)NC(N3CCCCC3)=N2)cc1Cl (centres undefined)	inactive
Cc1nn(CCOc2ccccc2)c(=O)n1-c1ccc(F)cc1	inactive
CC(CCc1ccccc1)NC(=O)c1ccccc1 (centres undefined)	inactive
CC(Cc1ccccc1Sc1ccccc1O)N(C)C (centres undefined)	inactive
CC(C)CCn1c(SCC(=O)N2CC(=O)Nc3ccccc32)nc2scc(-c3cccs3)c2c1=O	inactive
O=C(O)C1(P(=O)(c2ccccc2)c2ccccc2)CCC1	inactive
N#Cc1c(-c2ccccc2)ccn(Cc2cccc(Cl)c2)c1=O	inactive
COc1ccc(-c2nc3ncccc3n2O)cc1	inactive
Nc1ccccc1NC1=CC(=O)CC(c2ccco2)C1 (centres undefined)	inactive
CCn1cc(C(=O)OCC(=O)Nc2ccc(S(=O)(=O)N3CCCC3)cc2)c(=O)c2ccc(C)nc21	inactive

Structure (SMILES)	outcome
CCn1cc(C(=O)O)c(=O)c2cnc(N3CCN(C(=S)NC(=O)c4ccc(Cl)cc4)CC3)nc21	inactive
COc1ccccc1N1CCN(C(=O)CSc2nc3ccccc3o2)CC1	inactive
O=C(O)Cn1cc(C(=O)c2ccco2)c2ccccc21	inactive
O=S(=O)(c1ccc(S(=O)(=O)N2CCN(C/C=C/c3ccccc3)CC2)cc1)N1CCCC1	inactive
NS(=O)(=O)c1ccc(Nc2nc(-c3ccc(O)cc3)cs2)cc1	inactive
Fc1cccc(NCc2cn3ccccc3n2)c1	inactive
CNc1nnc(-c2cccc(N(C)C)c2)s1	inactive
COC(=O)c1c(C)[nH]c(C(C)=O)c1C	inactive
COc1ccc2c(c1)C1C=CCC1C(c1cc3c(cc1Br)OCO3)N2 (centres undefined)	inactive
COc1ccc(C(=O)N2CCc3cc(OC)c(OC)cc3C2)cc1OC	inactive
COc1ccc(S(=O)(=O)N2CCN(Cc3ccccc3)CC2)cc1	inactive
COc1ccc(C(=O)On2c(-c3ccc(Br)cc3)nc3ccccc3c2=O)cc1	inactive
COc1cccc(/C=N/n2c(C)nc3ccccc32)c1OC	inactive
CSc1nc2ccccc2n1Cc1cccc(F)c1	inactive
CCCn1c(N)nc2ccccc21	inactive
CCCCn1c(N)nc2ccccc21	inactive
COc1ccc2c(c1)nc(N)n2Cc1ccccc1	inactive
